# PubChem BioAssay
# Calls of active or inactive are those of the source. Unless noted, the rule behind the calls is not given here.
# Experiments:
# [1] = tested on: Wnt5a (protein binding on small-molecule microarray); assay: small molecules binding Wnt5a protein – biophysical, small-molecule microarray, 635/667 nm fluorescence, primary screen (AID 1142); conditions: 635 nm fluorescence, higher = more signal;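 note: fluorescence read at 667 nm with signal to noise per printed feature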
# [2] = ATP-based viability of Huh7 replicon cells – cell-based, CellTiter-Glo luminescence, basal, 48 h, cytotoxicity control for HCV replication inhibitor project, primary screen (AID 1143); conditions: higher = more signal, called active from +8 up or from −8 down;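 note: Huh7 hepatoma cells carrying a hepatitis C replication reporter with no stimulus; test concentration not given here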
# [3] = Pseudomonas biofilm growth suppression – PAO1 strain, BacTiter-Glo luminescence, LB-PBS, primary screen (AID 1144); conditions: P. aeruginosa PAO1 biofilm, 12 h, higher = more signal
# [4] = basal CRE-LacZ reporter activity in PC12 – cell-based, unstimulated, primary screen (AID 1145); conditions: no forskolin, luminescence, 4.5 h, higher = more signal, called active from +8 up or from −8 down
# [5] = forskolin-driven CRE-LacZ activity in PC12 – cell-based, CRE-LacZ reporter, forskolin-stimulated, primary screen (AID 1146); conditions: luminescence, 4.5 h, higher = more signal, called active from +8 up or from −8 down;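 note: PC12 cells with 6xCRE LacZ reporter stimulated by forskolin 10 µM; beta-galactosidase reporter signal reflecting CREB driven transcription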
# [6] = biological target: Streptavidin (Streptomyces avidinii) (UniProt P22629); assay: compounds binding control protein streptavidin – biophysical, small-molecule microarray, 635/667 nm fluorescence, artefact control for SMM compound annotation, primary screen (AID 1147); conditions: higher = more signal;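 note: signal reflects streptavidin binding to arrayed compounds as a control protein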
# Chain of Streptavidin (Streptomyces avidinii) (P22629 whole entry, looked up): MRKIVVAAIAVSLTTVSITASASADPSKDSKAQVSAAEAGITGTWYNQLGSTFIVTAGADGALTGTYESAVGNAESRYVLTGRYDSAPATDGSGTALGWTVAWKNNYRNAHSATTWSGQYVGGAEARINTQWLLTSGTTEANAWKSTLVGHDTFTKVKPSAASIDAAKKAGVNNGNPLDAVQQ
# [7] = probe aInhba binding on compound microarray – biochemical, small-molecule microarray, 635/667 nm fluorescence, primary screen (AID 1148); conditions: higher = more signal;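 note: score merges 667nm spot fluorescence with signal-to-noise for antibody binding to printed compounds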
# Torsin-1A (Homo sapiens) [8] = biological target: Torsin-1A (Homo sapiens) (UniProt O14656); assay: TOR1A wild-type binding on microarray – cell lysate, small-molecule microarray, lysate, 635/667 nm, primary screen (AID 1149); conditions: COS7 hTOR1A-WT lysate, 635 nm fluorescence, higher = more signal
# Chain of Torsin-1A (Homo sapiens) (O14656 whole entry, looked up): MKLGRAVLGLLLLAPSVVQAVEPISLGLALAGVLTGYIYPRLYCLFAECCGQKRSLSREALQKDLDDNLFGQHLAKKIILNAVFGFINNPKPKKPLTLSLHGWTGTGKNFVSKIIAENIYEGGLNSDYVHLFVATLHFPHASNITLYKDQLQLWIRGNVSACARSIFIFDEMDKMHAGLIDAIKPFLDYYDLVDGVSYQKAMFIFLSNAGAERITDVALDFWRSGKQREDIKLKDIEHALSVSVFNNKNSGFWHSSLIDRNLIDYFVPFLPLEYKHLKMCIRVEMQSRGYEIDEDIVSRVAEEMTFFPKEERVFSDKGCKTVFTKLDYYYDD
# Torsin-1A (Homo sapiens) [9] = biological target: Torsin-1A (Homo sapiens) (UniProt O14656); assay: torsin A mutant lysate binding on microarrays – cell lysate, small-molecule microarray, COS7 lysate, 635/667 nm fluorescence, primary screen (AID 1150); conditions: COS7 hTOR1A mutant lysate, 635 nm fluorescence, higher = more signal;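 note: score pools 667 nm emission and signal to noise measuring lysate protein binding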
# [10] = tested on: Sonic hedgehog protein (Shh); assay: Sonic hedgehog microarray binding compounds – biochemical, small-molecule microarray, 635/667 nm fluorescence, primary screen (AID 1151); conditions: 635 nm fluorescence, higher = more signal;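 note: Shh protein binding to compounds spotted on small-molecule microarray slides; score combines spot fluorescence intensity with signal-to-noise across triplicate slides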
# [11] = optical density shifts of acrAB sulA E. coli – strain DRC41, OD650, 48 h, E. coli filamentation inducer project, primary screen (AID 1152); conditions: higher = more signal, called active from +8 up or from −8 down;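 note: E. coli MC1000 strain DRC41 lacking acrAB efflux pump and sulA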
# [12] = probe aLefty1 binding on compound microarray – biochemical, small-molecule microarray, 635/667 nm fluorescence, primary screen (AID 1153); conditions: higher = more signal;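 note: score merges spot fluorescence with signal-to-noise ratio from the scanned slide images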
# [13] = plasmodial surface anion channel blockers, osmotic lysis – cell-based, P. falciparum Indochina, OD700, 1 h, primary screen (AID 1154); conditions: P. falciparum Indochina infected RBC osmotic lysis, higher = more signal, called active from +8 up or from −8 down
# [14] = plasmodial surface anion channel blockers, osmotic lysis – cell-based, P. falciparum Indochina, OD700, 2 h, primary screen (AID 1155);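 note: lysis reports solute entry through the parasite surface anion channel PSAC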; conditions: P. falciparum Indochina infected erythrocytes, higher = more signal, called active from +8 up or from −8 down
# [15] = changes in parasitized red cell lysis, either direction – P. falciparum Indochina, OD700, 3 h, PSAC antagonist project, primary screen (AID 1156); conditions: P. falciparum-infected erythrocytes, osmotic lysis, higher = more signal, called active from +8 up or from −8 down
# [16] = plasmodial surface anion channel blockers, osmotic lysis – cell-based, P. falciparum Indochina, OD700, 18 h, primary screen (AID 1157); conditions: P. falciparum Indochina infected erythrocytes, osmotic lysis OD700, 18 h; higher = more signal, called active from +8 up or from −8 down
# [17] = S6 kinase pathway phospho-S6 level changes – cell-based, A549, cytoblot, luminescence, serum-stimulated, primary screen (AID 1158); conditions: 5 h, higher = more signal;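 note: serum-stimulated A549 lung adenocarcinoma cells; signal is phosphorylated S6 detected by cytoblot immunostaining with HRP secondary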
# [18] = biological target: NADPH oxidase 2 (Homo sapiens) (UniProt P04839); assay: compounds shifting NOX2 Amplex Red fluorescence – cell-based, HEK293-NOX2, PMA-stimulated, NOX inhibitor project, primary screen (AID 1159); conditions: 45 min, higher = more signal, called active from +8 up or from −8 down; note: test concentration not given here
# Chain of NADPH oxidase 2 (Homo sapiens) (P04839 whole entry, looked up): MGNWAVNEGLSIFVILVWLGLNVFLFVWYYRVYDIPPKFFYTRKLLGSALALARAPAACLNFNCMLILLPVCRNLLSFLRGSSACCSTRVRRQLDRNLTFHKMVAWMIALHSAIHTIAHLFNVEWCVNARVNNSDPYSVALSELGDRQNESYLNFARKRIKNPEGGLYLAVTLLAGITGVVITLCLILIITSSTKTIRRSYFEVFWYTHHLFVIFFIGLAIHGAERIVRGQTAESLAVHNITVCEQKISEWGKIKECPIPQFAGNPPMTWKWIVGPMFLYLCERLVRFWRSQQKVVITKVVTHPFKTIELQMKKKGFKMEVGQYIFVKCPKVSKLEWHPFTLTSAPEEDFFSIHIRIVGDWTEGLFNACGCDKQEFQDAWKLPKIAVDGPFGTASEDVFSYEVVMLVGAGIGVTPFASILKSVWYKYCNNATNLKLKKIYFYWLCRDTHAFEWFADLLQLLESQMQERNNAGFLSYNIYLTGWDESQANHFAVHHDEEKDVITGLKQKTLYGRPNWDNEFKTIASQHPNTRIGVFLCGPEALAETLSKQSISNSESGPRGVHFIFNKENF
# [19] = biological target: NADPH oxidase 4 (Homo sapiens) (UniProt Q9NPH5); assay: compounds shifting NOX4 Amplex Red fluorescence – cell-based, HEK293-NOX4, tetracycline-induced, NOX inhibitor project, primary screen (AID 1160); conditions: HEK293-NOX4, Amplex Red H2O2 fluorescence, 45 min; higher = more signal, called active from +8 up or from −8 down
# Chain of NADPH oxidase 4 (Homo sapiens) (Q9NPH5 whole entry, looked up): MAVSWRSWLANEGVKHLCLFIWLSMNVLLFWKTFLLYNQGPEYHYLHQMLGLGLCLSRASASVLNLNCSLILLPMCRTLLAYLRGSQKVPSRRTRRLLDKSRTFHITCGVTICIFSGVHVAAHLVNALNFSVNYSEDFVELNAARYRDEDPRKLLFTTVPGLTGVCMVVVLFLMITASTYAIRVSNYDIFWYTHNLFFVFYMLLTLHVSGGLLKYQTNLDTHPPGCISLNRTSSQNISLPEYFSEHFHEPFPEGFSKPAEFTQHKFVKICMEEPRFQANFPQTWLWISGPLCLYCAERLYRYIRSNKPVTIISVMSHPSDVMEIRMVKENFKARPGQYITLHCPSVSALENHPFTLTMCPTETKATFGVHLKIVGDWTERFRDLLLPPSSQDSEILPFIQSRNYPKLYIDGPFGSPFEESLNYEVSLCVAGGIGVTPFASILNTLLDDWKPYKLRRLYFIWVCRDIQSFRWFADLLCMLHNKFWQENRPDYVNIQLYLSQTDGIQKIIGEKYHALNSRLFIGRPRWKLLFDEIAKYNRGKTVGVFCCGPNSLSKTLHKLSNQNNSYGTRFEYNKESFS
# [20] = biological target: NADPH oxidase 5 (Homo sapiens) (UniProt Q96PH1); assay: compounds shifting NOX5 Amplex Red fluorescence – cell-based, HEK293-NOX5, NOX inhibitor project, primary screen (AID 1161); conditions: HEK293-NOX5, ionomycin, 45 min, higher = more signal
# Chain of NADPH oxidase 5 (Homo sapiens) (Q96PH1 whole entry, looked up): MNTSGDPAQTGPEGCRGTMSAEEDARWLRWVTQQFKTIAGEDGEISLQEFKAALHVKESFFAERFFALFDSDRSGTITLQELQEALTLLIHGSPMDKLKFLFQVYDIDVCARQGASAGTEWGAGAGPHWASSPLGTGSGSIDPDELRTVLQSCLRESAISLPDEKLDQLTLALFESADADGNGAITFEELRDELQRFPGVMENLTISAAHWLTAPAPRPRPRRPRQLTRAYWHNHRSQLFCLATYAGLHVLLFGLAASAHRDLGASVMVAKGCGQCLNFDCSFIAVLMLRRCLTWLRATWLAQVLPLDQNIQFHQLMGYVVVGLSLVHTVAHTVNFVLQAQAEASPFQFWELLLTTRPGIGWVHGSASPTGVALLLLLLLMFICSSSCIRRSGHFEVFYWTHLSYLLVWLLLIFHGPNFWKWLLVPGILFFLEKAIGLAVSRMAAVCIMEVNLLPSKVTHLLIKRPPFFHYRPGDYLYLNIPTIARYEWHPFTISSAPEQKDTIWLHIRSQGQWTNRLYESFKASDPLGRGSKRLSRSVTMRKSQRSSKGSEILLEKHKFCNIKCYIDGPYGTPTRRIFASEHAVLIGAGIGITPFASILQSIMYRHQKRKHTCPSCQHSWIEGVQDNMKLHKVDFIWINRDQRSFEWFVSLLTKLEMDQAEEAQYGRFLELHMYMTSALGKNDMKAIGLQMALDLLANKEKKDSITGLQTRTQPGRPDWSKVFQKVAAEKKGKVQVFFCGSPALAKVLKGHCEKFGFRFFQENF
Compound,composite z-score [1],z-score [2],z-score [3],z-score [4],z-score [5],composite z-score [6],composite z-score [7],composite z-score (Torsin-1A (Homo sapiens) [8]),composite z-score (Torsin-1A (Homo sapiens) [9]),composite z-score [10],z-score [11],composite z-score [12],z-score [13],z-score [14],z-score [15],z-score [16],z-score [17],z-score [18],z-score [19],z-score [20]
O=C(CS)NCCCCCCNC(=O)[C@H]1C[C@H]2C(=O)N3CCC[C@H]3C(=O)N2[C@H]1c1ccc(O)cc1,-0.161,-0.514 (inactive),-0.256 (inactive),0.675 (inactive),0.465 (inactive),-0.322,-0.05,0.624,0.947,1.8,-0.827 (inactive),0.157,3.99 (inactive),0.776 (inactive),-1.85 (inactive),0.179 (inactive),-0.126,1.05 (inactive),0.241 (inactive),0.247
O=C1O[C@@H](c2ccccc2)[C@@H](c2ccccc2)N2[C@@H](c3ccc(O)cc3)[C@]3(C(=O)Nc4ccccc43)[C@@H](C(=O)NC[C@H](O)c3ccccc3)[C@H]12,0.062,-2.34 (inactive),0.184 (inactive),0.0921 (inactive),0.175 (inactive),-0.26,-0.176,-1,0.371,0.142,2.14 (inactive),-0.151,1.36 (inactive),-1.01 (inactive),-1.22 (inactive),-1.89 (inactive),1.09,0.0877 (inactive),-0.423 (inactive),1.42
Cc1ccc(S[C@]2(C(=O)NCCCN(C)C)CC(=O)N(C(C)C)[C@@H]2c2ccc(CO)cc2I)cc1,-0.331,-2.21 (inactive),-0.985 (inactive),-0.114 (inactive),0.561 (inactive),-0.199,-0.0986,-1.59,-0.729,0.0632,0.997 (inactive),0.264,6.19 (inactive),-0.185 (inactive),1.38 (inactive),0.277 (inactive),-0.265,0.347 (inactive),-0.675 (inactive),2.17
Cc1ccc([C@H]2C(C(=O)O)=C[C@@H](C(C)C)N2S(=O)(=O)c2ccc(C)cc2)cc1,-0.167,0.0491 (inactive),0.633 (inactive),-0.424 (inactive),1.01 (inactive),0.946,0.0173,-0.165,0.28,-0.542,-1.01 (inactive),0.121,0.297 (inactive),0.711 (inactive),-0.539 (inactive),0.734 (inactive),-0.365,0.79 (inactive),-1.06 (inactive),-0.32
COc1cc2c(cc1O)C(c1ccc(CN3CCCC3)cc1)N(Cc1sc3ccccc3c1Cl)CC2 (stereo not given),0.0746,-3.63 (inactive),-0.0323 (inactive),0.416 (inactive),0.821 (inactive),0.706,-0.292,0.834,0.309,0.436,0.13 (inactive),-0.113,12.5 (active),2.66 (inactive),0.913 (inactive),1.7 (inactive),0.0223,-3.44 (inactive),-3.41 (inactive),-4
[N-]=[N+]=NCc1ccccc1[C@@H]1OC(c2ccc(OCCCO)cc2)=N[C@]1(Cc1ccccc1)C(=O)O,-0.198,-0.354 (inactive),-0.608 (inactive),1.19 (inactive),-0.707 (inactive),0.728,-0.016,0.497,0.786,-0.934,-0.235 (inactive),0.0429,15.6 (active),2.07 (inactive),-0.143 (inactive),0.786 (inactive),-0.117,0.174 (inactive),1.1 (inactive),1.74
O=C1O[C@@H](c2ccccc2)[C@@H](c2ccccc2)N2[C@@H](c3ccc(O)cc3)[C@]3(C(=O)Nc4ccc(C#CCCO)cc43)[C@@H](C(=O)O)[C@H]12,0.13,0.457 (inactive),-0.682 (inactive),0.0921 (inactive),-0.31 (inactive),1.47,1.47,0.0458,-0.0978,-0.3,0.742 (inactive),1.99,2.28 (inactive),0.62 (inactive),1.22 (inactive),0.614 (inactive),-0.29,0.645 (inactive),-1.2 (inactive),1.21
C[N+](C)(C)CCCCNC(=O)[C@H]1C[C@H]2C(=O)N3CCC[C@H]3C(=O)N2[C@H]1c1ccc(O)cc1,0.554,-0.102 (inactive),0.014 (inactive),-0.821 (inactive),-0.512 (inactive),0.319,-0.164,1.84,1.66,1.86,-0.314 (inactive),-0.0141,0.542 (inactive),0.196 (inactive),-1.66 (inactive),0.0068 (inactive),-0.0429,-2.45 (inactive),-0.739 (inactive),-1.42
O=C1OCC=C[C@H]2OC34C=CCN(c5ccc(Cl)cc5)C(=O)[C@H]3N(CCCO)C(=O)[C@@H]4[C@@H]12 (stereo not given in full),-0.329,-2.14 (inactive),-0.288 (inactive),1.28 (inactive),0.245 (inactive),-1.47,-0.15,0.626,-2.06,-0.629,0.657 (inactive),-0.128,0.204 (inactive),-0.531 (inactive),-0.172 (inactive),-1.41 (inactive),0.808,0.846 (inactive),-0.895 (inactive),2.6
